# Data from PubChem BioAssay (NCATS).
# Results filed as inconclusive are left out. Unmarked numbers belong to inactive results. Active and inactive are the calls of the source. Calls come from the whole dose curve; as a rule, active = well fitted inhibition curve with a large enough effect; inconclusive = small, poorly fitted or top-dose-only effect; inactive = flat fitted curve, though single readings scatter. Numbered stars: 1 amine (or outer) side, 2 acyl side, 3 side chain; on linkers, the order of the positions; unused ones are H or OH. Bridge positions count the residues as written; N and C are the ends. Square brackets hold non-standard residues; d marks the D form. Peptide text beside a SMILES is read from it. * marks the point of attachment. ξ: configuration not given here. ΔAla(Z-3-ureido) = NC(=O)N/C=C(\N)C(=O)O; ξDab(CH2SO3H) = NC(CCNCS(=O)(=O)O)C(=O)O; X2 = NC1=NC(O)CC(C(N[*:1])C(=O)[*:2])N1; X1 = NC1=NCCC(C(N[*:1])C(=O)[*:2])N1; Heptanoyl(6-Me) = CC(C)CCCCC(=O)*; ξβ3hOrn = NCCCC(N)CC(=O)*; Orn = NCCC[CH](N)C(=O)O; Dab = NCC[CH](N)C(=O)O; Dap = NC[CH](N)C(=O)O
# Tested on: DFO2036
# Experiment: qHTS profiling for inhibitors of Plasmodium falciparum proliferation (AID 504749); note: nearly all actives have a fitted effect of over 60% in size;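 for activity, negative = inhibition: 0% = DMSO vehicle and full inhibition = artemisinin control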
# Details: P. falciparum in erythrocytes, SYBR Green DNA, 72 h; series mostly up to 28.7 µM; activity, negative = inhibition: at the top concentration
# Text: NIH National Institute of Allergy and Infectious Diseases [NIAID] NIH Chemical Genomics Center [NCGC] MLPCN Grant: None Assay Provider: Xinzhuan Su, NIAID NCGC Assay Overview: Plasmodium falciparum is a virulent malarial parasite that kills 1-2 million people worldwide each year. Transmitted by mosquitoes, the sporozoite form of the parasite enters the blood stream to infect hepatocytes, where they become merozoites that infect red blood cells (erythrocytes). Within erythrocytes, merozoites begin a […] cycle of growth and division, after which the parasite is released to infect new red blood cells. Gametocytes, which form within erythrocytes as well, circulate in the bloodstream and are ingested by the mosquito, thereby completing the life cycle. To profile malarial isolates for differential chemical responses and to identify inhibitors of malarial growth, an assay that measures P. falciparum growth and replication within erythrocytes was employed. This assay uses a DNA binding fluorescent dye (SYBR Green) to detect parasite DNA following cell lysis. Because mature erythrocytes lack DNA, only Plasmodium-derived DNA is detected.
# NCGC Assay Protocol Summary: The SYBR Green viability assay was adapted from a method described previously (Plouffe et al., 2008). For screening 3 ul culture medium was dispensed into 1536 well black clear bottom plates (Aurora Biotechnologies) using a Multidrop Combi (Thermo Fisher Scientific Inc.), 23 nL compounds in DMSO were added by a pin tool (Kalypsys), and 5 ul of erythrocytes infected with P. falciparum (0.3% parasitemia, 2.5% hematocrit final concentration) were added. The plates were incubated at 37 C in a humidified incubator in 5% CO2 for 72 h, and 2 ul lysis buffer (20 mM Tris HCl, 10 mM EDTA, 0.16% saponin, 1.6% triton X, 10X SYBR Green I supplied as 10,000X […] by Invitrogen) was added to each well. The plates were mixed for 25 sec with gentle shaking and incubated overnight at room temperature in the dark. The following morning, fluorescence intensity at 485(14) nm excitation and 535(25) nm emission wavelengths was measured on an EnVision (Perkin Elmer) plate reader. Plate reads were normalized relative to the control inhibitor (0.29 uM artemisinin) and vehicle (DMSO) wells present on each plate and then corrected by an algorithm using vehicle-only control plates at the beginning and end of the compound plate stack.
# Potency is the fitted concentration of half-maximal effect.
Compound,"activity, negative = inhibition",Potency
O=C1/C(=C\c2cccs2)CCC/C1=C/c1cccs1,18.2%,–
CCC(C)C1NC(=O)C(Cc2ccc(O)cc2)NC(=O)C(N)CSSCC(C(=O)N2CCCC2C(=O)NC(CC(C)C)C(=O)NCC(N)=O)NC(=O)C(CC(N)=O)NC(=O)C(CCC(N)=O)NC1=O (stereo not drawn),2.71%,–
Cn1cc(O)nc1NC(=O)Nc1cccc(Cl)c1,-29.5%,–
CC(C)CC(NC(=O)C(COC(C)(C)C)NC(=O)C(Cc1ccc(O)cc1)NC(=O)C(CO)NC(=O)C(Cc1c[nH]c2ccccc12)NC(=O)C(Cc1cnc[nH]1)NC(=O)C1CCC(=O)N1)C(=O)NC(CCCN=C(N)N)C(=O)N1CCCC1C(=O)NNC(N)=O (stereo not drawn),-1.85%,–
CCOC(=O)C(CS)NCCN[C@@H](CS)C(=O)OCC (stereo partly drawn),7.35%,–
CC(=O)OCC1=C(C(=O)O)N2C(=O)C(NC(=O)Cc3ccccc3)C2SC1 (stereo not drawn),6.46%,–
CC(C)CC1NC(=O)C(CCCN)NC(=O)C(C(C)C)NC(=O)C2CCCN2C(=O)C(Cc2ccccc2)NC(=O)C(CC(C)C)NC(=O)C(CCCN)NC(=O)C(C(C)C)NC(=O)C2CCCN2C(=O)C(Cc2ccccc2)NC1=O (stereo not drawn) (cyclo(FPV[Orn]LFPV[Orn]L); configuration not given here),–,2.8 nM (active)
CNCC(=O)NC(CCCN=C(N)N)C(=O)NC(C(=O)NC(Cc1ccc(O)cc1)C(=O)NC(C(=O)NC(Cc1cnc[nH]1)C(=O)N1CCCC1C(=O)NC(C)C(=O)O)C(C)C)C(C)C (stereo not drawn),5.07%,–
O=C(O)c1ccccc1-c1c2cc(Br)c(=O)c(Br)c-2oc2c(Br)c(O)c(Br)cc12,7.32%,–
COc1ccc(-c2nc3ccc(C4=C(C)CC(=O)NN4)cc3[nH]2)cc1,-13.2%,–
CC(N)C(=O)NCC(=O)NC1CSSCC(C(=O)O)NC(=O)C(CO)NC(=O)C(C(C)O)NC(=O)C(Cc2ccccc2)NC(=O)C(C(C)O)NC(=O)C(CCCCN)NC(=O)C(Cc2c[nH]c3ccccc23)NC(=O)C(Cc2ccccc2)NC(=O)C(Cc2ccccc2)NC(=O)C(CC(N)=O)NC(=O)C(CCCCN)NC1=O (stereo not drawn),7.66%,–
CC(C)C[C@H](NC(=O)[C@@H](Cc1c[nH]c2ccccc12)NC(=O)[C@@H](Cc1ccc(O)cc1)NC(=O)[C@@H](CO)NC(=O)[C@@H](Cc1c[nH]c2ccccc12)NC(=O)C(Cc1cnc[nH]1)NC(=O)C1CCC(=O)N1)C(=O)N[C@@H](CCCN=C(N)N)C(=O)N1CCC[C@@H]1C(=O)NCC(N)=O (stereo partly drawn),2.24%,–
CC1(C)C(/C=C/C=C/C=C/C=C2\N(CCCCS(=O)(=O)O)c3ccc4ccccc4c3C2(C)C)=[N+](CCCCS(=O)(=O)[O-])c2ccc3ccccc3c21,-0.293%,–
CCC(Oc1ccccc1)C(=O)NC1C(=O)N2C1SC(C)(C)C2C(=O)O (stereo not drawn),5.74%,–
CC(=O)OCC(=O)[C@@]1(O)CCC2C3CCC4=CC(=O)CC[C@]4(C)C3=CC[C@@]21C (stereo partly drawn),1.95%,–
O=C(OCC1OC(OC(=O)c2cc(O)c(O)c(OC(=O)c3cc(O)c(O)c(O)c3)c2)[C@@H](OC(=O)c2cc(O)c(O)c(OC(=O)c3cc(O)c(O)c(O)c3)c2)C(OC(=O)c2cc(O)c(O)c(OC(=O)c3cc(O)c(O)c(O)c3)c2)C1OC(=O)c1cc(O)c(O)c(OC(=O)c2cc(O)c(O)c(O)c2)c1)c1cc(O)c(O)c(OC(=O)c2cc(O)c(O)c(O)c2)c1 (stereo partly drawn),–,2240 nM (active)
C=CC1=C(C(=O)O)N2C(=O)[C@@H](NC(=O)C(N=O)c3csc(N)n3)[C@H]2SC1 (stereo partly drawn),12.7%,–
NCCCC(N)CC(=O)NCC1NC(=O)C(CO)NC(=O)C(N)CNC(=O)C(C2CCN=C(N)N2)NC(=O)/C(=C/NC(N)=O)NC1=O (stereo not drawn) (H-[Dap]S[Dap](ξβ3hOrn)[ΔAla(Z-3-ureido)][X1]; lactam 1-C; configuration not given here),13%,–
NCCCC(N)CC(=O)NC1CNC(=O)C(C2CC(O)N=C(N)N2)NC(=O)/C(=C/NC(N)=O)NC(=O)C(CO)NC(=O)C(CO)NC1=O (stereo not drawn) (ξβ3hOrn-[Dap]SS[ΔAla(Z-3-ureido)][X2]; lactam 1-C; configuration not given here),2.15%,–
CCC1NC(=O)C(NC(=O)c2ncccc2O)C(C)OC(=O)C(c2ccccc2)NC(=O)C2CC(=O)CCN2C(=O)C(Cc2ccccc2)N(C)C(=O)C2CCCN2C1=O (stereo not drawn),-24.8%,–
NC(=O)CCC1NC(=O)C(Cc2ccccc2)NC(=O)C(Cc2ccc(O)cc2)NC(=O)CCSSCC(C(=O)N2CCCC2C(=O)NC(CCCN=C(N)N)C(=O)NCC(N)=O)NC(=O)C(CC(N)=O)NC1=O (stereo not drawn),3.33%,–
CCC(C)C1NC(=O)C(CCNCS(=O)(=O)O)NC(=O)C(NC(=O)C(CCNCS(=O)(=O)O)NC(=O)C(NC(=O)C(CCNCS(=O)(=O)O)NC(=O)CCCCC(C)C)C(C)O)CCNC(=O)C(C(C)O)NC(=O)C(CCNCS(=O)(=O)O)NC(=O)C(CCNCS(=O)(=O)O)NC(=O)C(C(C)CC)NC1=O (stereo not drawn) ({Heptanoyl(6-Me)}-[ξDab(CH2SO3H)]T[ξDab(CH2SO3H)][Dab][ξDab(CH2SO3H)]II[ξDab(CH2SO3H)][ξDab(CH2SO3H)]T; lactam 4-C; configuration not given here),6.36%,–
CC(C)C(NC(=O)C(CC(=O)O)NC(=O)C(CCCCN)NC(=O)C(N)CCCN=C(N)N)C(=O)NC(Cc1ccc(O)cc1)C(=O)O (stereo not drawn) (H-RKDVY-OH; configuration not given here),4.31%,–
